Data taken from PubChem BioAssay AID1159580 (chemical genetic matrix, 2015).
“And” between values parts separate entries of the source, which are not always exact repeats. Equal entries are not always repeated. About 2,000 (36%) of roughly 5,500 compounds were called active. Inconclusive results (about 18%) are left out. No stated cut-off is given here; in the data, active means normalized growth mostly below about 0.91 (no sharp cut-off); inconclusive means no clear call, values can overlap the other calls; inactive means mostly above about 0.92. The list shows a part of the results.

Experiment: chemical genetic growth profiling, strain panel (AID 1159580);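 further: tested at 20 µM; growth read once vehicle control cultures reached saturation at 30 °C; 1 = growth at the plate median or of vehicle wells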
Conditions: S. cerevisiae deletion strains, growth OD

Measured: normalized growth

OC[C@H]1O[C@@](CO)(O[C@@H]2O[C@H](CO)[C@@H](O)[C@H](O)[C@H]2O)[C@@H](O[C@@H]2O[C@H](CO)[C@@H](O)[C@H](O)[C@H]2O)[C@@H]1O
inactive: locus YAL013W, strain DEP1, stronger effect = lower value 1.02 | locus YAL021C, strain ccr4, stronger effect = lower value 1.01 | locus YAL026C, strain drs2, stronger effect = lower value 1.02 | locus YAL030W, strain snc1, stronger effect = lower value 1.02 | locus YBL061C, strain skt5, stronger effect = lower value 1.02 | locus YBR009C, strain hhf1, stronger effect = lower value 1.02 | locus YBR021W, strain FUR4, stronger effect = lower value 1.01 | locus YBR023C, strain chs3, stronger effect = lower value 1.02 | locus YBR171W, strain sec66, stronger effect = lower value 1.03 | locus YBR229C, strain ROT2, stronger effect = lower value 1.01 | locus YBR231C, strain swc5, stronger effect = lower value 1.02 | locus YBR279W, strain paf1, stronger effect = lower value 1.02 | locus YCL011C, strain gbp2, stronger effect = lower value 1.02 | locus YCL016C, strain dcc1, stronger effect = lower value 1.02 | locus YCL029C, strain bik1, stronger effect = lower value 1.05 | locus YCL061C, strain MRC1, stronger effect = lower value 1.01 | locus YCL069W, strain vba3, stronger effect = lower value 1.01 | locus YCR088W, strain abp1, stronger effect = lower value 1.01 | locus YDL005C, strain med2, stronger effect = lower value 1.02 | locus YDL035C, strain GPR1, stronger effect = lower value 1.04 | locus YDL040C, strain nat1, stronger effect = lower value 1.01 | locus YDL074C, strain BRE1, stronger effect = lower value 1.09 | locus YDL101C, strain DUN1, stronger effect = lower value 1.02 | locus YDL134C, strain PPH21, stronger effect = lower value 1.05 | locus YDL185W, strain tfp1, stronger effect = lower value 1.01 | locus YDL192W, strain arf1, stronger effect = lower value 1.04 | locus YDR001C, strain nth1, stronger effect = lower value 1.02 | locus YDR069C, strain doa4, stronger effect = lower value 1.04 | locus YDR101C, strain arx1, stronger effect = lower value 1.01 | locus YDR137W, strain rgp1, stronger effect = lower value 1.02 | locus YDR159W, strain sac3, stronger effect = lower value 1.02 | locus YDR162C, strain NBP2, stronger effect = lower value 1.07 | locus YDR195W, strain ref2 1.01 | locus YDR297W, strain sur2, stronger effect = lower value 1.02 | locus YDR318W, strain mcm21, stronger effect = lower value 1.06 | locus YDR334W, strain swr1, stronger effect = lower value 1.02 | locus YDR335W, strain msn5, stronger effect = lower value 1.02 | locus YDR388W, stronger effect = lower value 1.01 | locus YDR392W, strain spt3, stronger effect = lower value 0.969 | locus YDR502C, strain sam2, stronger effect = lower value 1.05 | locus YEL003W, strain gim4, stronger effect = lower value 1.03 | locus YEL037C, strain rad23, stronger effect = lower value 1.02 | locus YEL061C, strain CIN8 (second series), stronger effect = lower value 1.02 | locus YEL061C, strain CIN8, stronger effect = lower value 1.01 | locus YER015W, strain faa2, stronger effect = lower value 1.02 | locus YER016W, strain bim1, stronger effect = lower value 1.02 | locus YER110C, stronger effect = lower value 1.01 | locus YER111C, strain swi4, stronger effect = lower value 1.02 | locus YER155C, strain BEM2 (second series), stronger effect = lower value 1.03 | locus YER155C, strain BEM2, stronger effect = lower value 1.02 | locus YER167W, strain BCK2, stronger effect = lower value 1.01 | locus YFR010W, strain ubp6, stronger effect = lower value 1.02 | locus YGL078C, strain dbp3, stronger effect = lower value 1.04 | locus YGL086W, strain mad1, stronger effect = lower value 1.03 | locus YGL167C, strain pmr1, stronger effect = lower value 1.02 | locus YGL173C, strain kem1, stronger effect = lower value 1.03 | locus YGL227W, strain vid30, stronger effect = lower value 1.02 | locus YGL240W, strain doc1, stronger effect = lower value 1.02 | locus YGL248W, strain PDE1, stronger effect = lower value 1.05 | locus YGL253W, strain hxk2, stronger effect = lower value 1.02 | locus YGR078C, strain PAC10, stronger effect = lower value 1.04 | locus YGR135W, strain pre9, stronger effect = lower value 1.04 | locus YGR252W, strain gcn5, stronger effect = lower value 1.09 | locus YHR013C, strain ard1, stronger effect = lower value 1.03 | locus YHR027C, strain rpn1, stronger effect = lower value 1.02 | locus YHR030C, strain SLT2, stronger effect = lower value 1.01 | locus YHR079C, strain IRE1 (second series), stronger effect = lower value 1.01 | locus YHR079C, strain IRE1, stronger effect = lower value 1.02 | locus YHR094C, strain hxt1, stronger effect = lower value 1 | locus YHR129C, strain ARP1, stronger effect = lower value 1.02 | locus YHR142W, strain chs7, stronger effect = lower value 1.01 | locus YHR200W, strain rpn10, stronger effect = lower value 1.03 | locus YIL066C, strain RNR3, stronger effect = lower value 1.03 | locus YIL073C, strain SPO22, stronger effect = lower value 1.05 | locus YIL125W, strain kgd1, stronger effect = lower value 1.02 | locus YIR030C, strain dcg1, stronger effect = lower value 1.01 | locus YJL092W, strain hpr5, stronger effect = lower value 1.02 | locus YJL095W, strain BCK1 (second series), stronger effect = lower value 1.02 | locus YJL095W, strain BCK1, stronger effect = lower value 1.08 and 1 | locus YJL115W, strain asf1, stronger effect = lower value 1.02 | locus YJL129C, strain trk1, stronger effect = lower value 1.01 | locus YJL134W, strain LCB3, stronger effect = lower value 1.01 | locus YJL154C, strain vps35, stronger effect = lower value 1.01 | locus YJL164C, strain tpk1, stronger effect = lower value 1 | locus YJL166W, strain qcr8, stronger effect = lower value 1.02 | locus YJL168C, strain set2, stronger effect = lower value 1.02 | locus YJL187C, strain SWE1 (second series), stronger effect = lower value 1.05 | locus YJL187C, strain SWE1, stronger effect = lower value 1.02
